The values below come from PubChem BioAssay (NCATS).

Inconclusive results are not listed. Values without a mark were called inactive. Active and inactive are the calls of the source. Calls come from the whole dose curve; as a rule, active = well fitted curve in the direction sought with a large enough effect; inconclusive = small, poorly fitted or top-dose-only effect, or another doubt; inactive = no such curve, though single readings can be large; an effect the other way counts as inactive or inconclusive.

Glucagon-like peptide 1 receptor (Homo sapiens), sequence (P43220 whole entry, looked up): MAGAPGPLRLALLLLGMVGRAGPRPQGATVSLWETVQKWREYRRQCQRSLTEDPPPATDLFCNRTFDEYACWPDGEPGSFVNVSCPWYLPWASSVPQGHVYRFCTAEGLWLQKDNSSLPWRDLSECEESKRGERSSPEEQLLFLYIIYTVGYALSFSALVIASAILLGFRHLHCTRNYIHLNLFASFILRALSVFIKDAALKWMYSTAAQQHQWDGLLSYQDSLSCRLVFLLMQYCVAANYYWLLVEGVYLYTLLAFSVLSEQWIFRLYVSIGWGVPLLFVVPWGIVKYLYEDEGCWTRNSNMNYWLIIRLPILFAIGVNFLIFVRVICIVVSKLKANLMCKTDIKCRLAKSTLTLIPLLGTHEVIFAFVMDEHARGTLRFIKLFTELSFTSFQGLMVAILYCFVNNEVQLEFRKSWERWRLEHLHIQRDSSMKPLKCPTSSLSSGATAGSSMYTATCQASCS

The target of the first assay is Glutaminase kidney isoform, mitochondrial (Homo sapiens) (UniProt O94925). As to the kind of experiment: qHTS for Inhibitors of Glutaminase (GLS): LOPAC Validation (AID 624146).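 For activity change, negative = inhibition: glutamate product detected by oxidase and peroxidase coupled Amplex red fluorescence gain; % is set by controls: 0 for no effect and ±100 for the full control effect.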 Note: nearly all actives have a fitted effect of over 60% in size. Note: potency is the fitted concentration of half-maximal effect. To be noted: glutaminase enzyme activity inhibition; series mostly up to 46.1 µM; activity change, negative = inhibition: at the top concentration. The method in brief: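 hKGA in 45 mM KH2PO4 pH 8.2, 0.02% Tween-20 with pin-transferred compounds; 1 mM L-glutamine (stock) plus glutamate oxidase/HRP/Amplex Red coupling added. Fluorescence read initially and after 30 min at RT.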
Glutaminase kidney isoform, mitochondrial (Homo sapiens), sequence (O94925 whole entry, looked up, canonical isoform): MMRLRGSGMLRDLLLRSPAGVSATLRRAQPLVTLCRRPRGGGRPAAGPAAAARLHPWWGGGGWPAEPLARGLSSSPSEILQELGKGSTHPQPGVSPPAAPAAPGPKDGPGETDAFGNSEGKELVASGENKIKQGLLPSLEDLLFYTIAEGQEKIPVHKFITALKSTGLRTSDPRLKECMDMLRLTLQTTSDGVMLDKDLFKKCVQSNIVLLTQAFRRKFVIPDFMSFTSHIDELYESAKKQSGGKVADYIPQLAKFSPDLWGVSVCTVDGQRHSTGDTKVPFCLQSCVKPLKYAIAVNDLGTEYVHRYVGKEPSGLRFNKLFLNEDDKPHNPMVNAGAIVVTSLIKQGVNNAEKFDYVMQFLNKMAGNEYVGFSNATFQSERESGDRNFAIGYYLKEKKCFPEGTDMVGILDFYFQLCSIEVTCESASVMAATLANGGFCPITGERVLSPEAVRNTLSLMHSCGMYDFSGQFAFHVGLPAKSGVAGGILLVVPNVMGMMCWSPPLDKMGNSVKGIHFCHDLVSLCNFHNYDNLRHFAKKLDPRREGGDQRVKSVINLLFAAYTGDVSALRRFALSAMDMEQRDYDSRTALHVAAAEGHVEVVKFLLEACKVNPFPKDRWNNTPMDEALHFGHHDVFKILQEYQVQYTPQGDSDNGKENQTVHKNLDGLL
For the compound `CC[C@@]1(O)C(=O)OCc2c1cc1n(c2=O)Cc2cc3ccccc3nc2-1`, the “activity change, negative = inhibition” value is -5.5%.

Turning to `NC(CP(=O)(O)O)C(=O)O` (stereo not given), the “activity change, negative = inhibition” value is -11.5%.

Take `Cn1cnc(CCN)c1`: the “activity change, negative = inhibition” value is -23.5%.

On to `NC(N)=NOCCC(N)C(=O)O` (stereo not given), for which the “activity change, negative = inhibition” value is -17.9%.

On to `CC(Cc1ccc(O)cc1)NCC(O)c1cc(O)cc(O)c1` (stereo not given), for which the Potency is 4.47 µM (active).

As for `CC[C@@H](C(N)=O)N1CCCC1=O`, the “activity change, negative = inhibition” value was -4.68%.

With `NCc1cc(=O)[nH]o1`, the “activity change, negative = inhibition” value was 119%.

Regarding `c1ccc2sc(C3(N4CCCCC4)CCCCC3)cc2c1`, the “activity change, negative = inhibition” value was -13.1%.

Turning to `CNCCc1ccc(O)c(O)c1`, the “activity change, negative = inhibition” value was 138%.

For `NC(=NCCC[C@H](N)C(=O)O)N[N+](=O)[O-]`, the “activity change, negative = inhibition” value is -9.56%.

Regarding `O=C(Cc1ccc(Cl)c(Cl)c1)N1CCCCC1CN1CCCC1` (stereo not given), the “activity change, negative = inhibition” value is -12.6%.

Turning to `C[C@@H]1O[C@H](C[N+](C)(C)C)C[C@H]1O`, the “activity change, negative = inhibition” value is -14.5%.

On to `NCCc1c[nH]c2ccc(O)cc12`, for which the “activity change, negative = inhibition” value was -31.9%.

As to `Clc1cnc(Oc2ccc(Oc3ncc(Cl)cc3Cl)cc2)c(Cl)c1`, the “activity change, negative = inhibition” value was -20.4%.

Consider `CC(C)Oc1cccnc1N(C)C1CCN(Cc2ccccc2)CC1`, for which the “activity change, negative = inhibition” value was -32.6%.

On to `O=C(O)[C@@H]1CCN1`, for which the “activity change, negative = inhibition” value is -4.01%.

Turning to `S=C(NC1CCCCC1)N1CCC(c2cnc[nH]2)CC1`, the “activity change, negative = inhibition” value was -11.2%.

For `C/C=C(/C)C(=O)O[C@H]1C(C)=C2[C@H]([C@@H]1OC(=O)CCCCCCC)[C@@](C)(OC(C)=O)C[C@H](OC(=O)CCC)[C@@]1(O)[C@H]2OC(=O)[C@@]1(C)O`, the “activity change, negative = inhibition” value was -16.8%.

As for `C[N+]1(C)C2CCC1CC(OC(=O)C(CO)c1ccccc1)C2` (stereo not given), the Potency entry is “inactive”.

`C[C@]12N[C@H](Cc3ccccc31)c1ccccc12`: the “activity change, negative = inhibition” value was -0.0204%.

For `Oc1ccc2c3c1O[C@H]1c4[nH]c5c(c4C[C@@]4(O)[C@@H](C2)N(CC2CC2)CC[C@]314)C[C@@]1(O)[C@H]2Cc3ccc(O)c4c3[C@@]1(CCN2CC1CC1)[C@H]5O4`, the Potency was 12.6 µM (active).

As to `O=C(O)CC[N+](=O)[O-]`, the “activity change, negative = inhibition” value was -5.09%.

For the compound `CC(=O)NCCc1c[nH]c2ccccc12`, the “activity change, negative = inhibition” value was 0.465%.

Consider `O=C(N[C@H]1CN2CCC1CC2)c1ccc(Cl)cc1`, for which the “activity change, negative = inhibition” value was 10.4%.

For `O=C1CCCN1CC#CCN1CCCC1`, the “activity change, negative = inhibition” value is -8.76%.

Consider `COc1ccc2c(c[n+](C)c3c4cc5c(cc4ccc23)OCO5)c1OC`, for which the Potency was 3.16 µM (active).

System in another assay: not listed separately
Nature of the assay: qHTS of Trypanosoma Brucei Inhibitors: LOPAC Validation (AID 624147). Note: 0% is about no effect. To be noted: purified enzyme assay, luminescence, 45 min; series mostly up to 57.5 µM; activity change, negative = inhibition: at the top concentration. The method in brief: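 Luminescence from Kinase-Glo Plus, added after a 45-minute room-temperature reaction, served as the end-point read-out. The enzyme and substrate were preincubated with compound before ADP (130 uM final) initiated turnover. Concentration-effect curves came from normalized qHTS data.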
A general note: In qHTS, concentration-response curves come from the screen itself.
Take `CC[C@@]1(O)C(=O)OCc2c1cc1n(c2=O)Cc2cc3ccccc3nc2-1`: the “activity change, negative = inhibition” value is 2.52%.

Consider `NC(CP(=O)(O)O)C(=O)O` (stereo not given), for which the “activity change, negative = inhibition” value is -7.17%.

As for `Cn1cnc(CCN)c1`, the “activity change, negative = inhibition” value is -2.36%.

Regarding `NC(N)=NOCCC(N)C(=O)O` (stereo not given), the “activity change, negative = inhibition” value is -2.95%.

Turning to `CC(Cc1ccc(O)cc1)NCC(O)c1cc(O)cc(O)c1` (stereo not given), the “activity change, negative = inhibition” value is -7.45%.

For the compound `Cc1c(C(=O)c2cccc3ccccc23)c2cccc3c2n1[C@H](CN1CCOCC1)CO3`, the “activity change, negative = inhibition” value is -2.12%.

As for `CC[C@@H](C(N)=O)N1CCCC1=O`, the “activity change, negative = inhibition” value was -15.7%.

Turning to `NCc1cc(=O)[nH]o1`, the “activity change, negative = inhibition” value was 8.38%.

On to `c1ccc2sc(C3(N4CCCCC4)CCCCC3)cc2c1`, for which the “activity change, negative = inhibition” value was -9.42%.

`CNCCc1ccc(O)c(O)c1`: the “activity change, negative = inhibition” value was -7.68%.

Take `NC(=NCCC[C@H](N)C(=O)O)N[N+](=O)[O-]`: the “activity change, negative = inhibition” value is -9%.

Regarding `O=C(Cc1ccc(Cl)c(Cl)c1)N1CCCCC1CN1CCCC1` (stereo not given), the “activity change, negative = inhibition” value was 1.16%.

Take `C[C@@H]1O[C@H](C[N+](C)(C)C)C[C@H]1O`: the “activity change, negative = inhibition” value was -5.56%.

On to `NCCc1c[nH]c2ccc(O)cc12`, for which the “activity change, negative = inhibition” value was 6.32%.

Take `Clc1cnc(Oc2ccc(Oc3ncc(Cl)cc3Cl)cc2)c(Cl)c1`: the “activity change, negative = inhibition” value is -7.49%.

For `CC(C)Oc1cccnc1N(C)C1CCN(Cc2ccccc2)CC1`, the “activity change, negative = inhibition” value was -13.4%.

As to `O=C(O)[C@@H]1CCN1`, the “activity change, negative = inhibition” value was 2.34%.

On to `CC1=NN=C(c2ccc(N)cc2)c2cc3c(cc2C1)OCO3`, for which the “activity change, negative = inhibition” value is 5.11%.

`S=C(NC1CCCCC1)N1CCC(c2cnc[nH]2)CC1`: the “activity change, negative = inhibition” value was -15.2%.

For `C/C=C(/C)C(=O)O[C@H]1C(C)=C2[C@H]([C@@H]1OC(=O)CCCCCCC)[C@@](C)(OC(C)=O)C[C@H](OC(=O)CCC)[C@@]1(O)[C@H]2OC(=O)[C@@]1(C)O`, the “activity change, negative = inhibition” value is -7.2%.

Consider `C[N+]1(C)C2CCC1CC(OC(=O)C(CO)c1ccccc1)C2` (stereo not given), for which the call was inactive.

For `C[C@]12N[C@H](Cc3ccccc31)c1ccccc12`, the “activity change, negative = inhibition” value is 5.3%.

Take `CNCCc1c[nH]c2ccc(O)cc12`: the “activity change, negative = inhibition” value was -25.6%.

In the case of `Oc1ccc2c3c1O[C@H]1c4[nH]c5c(c4C[C@@]4(O)[C@@H](C2)N(CC2CC2)CC[C@]314)C[C@@]1(O)[C@H]2Cc3ccc(O)c4c3[C@@]1(CCN2CC1CC1)[C@H]5O4`, the “activity change, negative = inhibition” value was -5.88%.

`O=C(O)CC[N+](=O)[O-]`: the “activity change, negative = inhibition” value is -11%.

In the case of `CC(=O)NCCc1c[nH]c2ccccc12`, the “activity change, negative = inhibition” value is 1.61%.

Regarding `O=C(N[C@H]1CN2CCC1CC2)c1ccc(Cl)cc1`, the “activity change, negative = inhibition” value is -8.84%.

`O=C1CCCN1CC#CCN1CCCC1`: the “activity change, negative = inhibition” value is -14.3%.

With `CN[C@@H]1C[C@@H](c2ccc(Cl)c(Cl)c2)c2ccccc21`, the “activity change, negative = inhibition” value is -7.07%.

As for `COc1ccc2c(c[n+](C)c3c4cc5c(cc4ccc23)OCO5)c1OC`, the “activity change, negative = inhibition” value is -8.68%.

A further assay concerns the target Glucagon-like peptide 1 receptor (Homo sapiens) (UniProt P43220). Nature of the assay: qHTS of GLP-1 Receptor Agonists: LOPAC Validation (AID 624148).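 Note: luminescence from a luciferase reporter switched on by cAMP; 0% is about no effect; higher luminescence signal means agonism.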 Particulars: GLP-1R agonist cell assay; series mostly up to 46.1 µM; activation: at the top concentration. The method in brief:
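Agonism scored as increased luciferase luminescence driven by cAMP in HEK293 clones carrying GLP-1R. Cells settled 12 hours, received compound for 4-6 hr at 37 deg C, 5% CO2, and were read after 12 min detection reagent at RT.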
In the case of `CC[C@@]1(O)C(=O)OCc2c1cc1n(c2=O)Cc2cc3ccccc3nc2-1`, the “activation” value was -0.485%.

As to `NC(CP(=O)(O)O)C(=O)O` (stereo not given), the “activation” value is -1.97%.

`Cn1cnc(CCN)c1`: the “activation” value was 0.903%.

Take `NC(N)=NOCCC(N)C(=O)O` (stereo not given): the “activation” value was -1.58%.

As for `Cc1c(C(=O)c2cccc3ccccc23)c2cccc3c2n1[C@H](CN1CCOCC1)CO3`, the “activation” value is 1.14%.

Take `CC[C@@H](C(N)=O)N1CCCC1=O`: the “activation” value is -1.26%.

For the compound `NCc1cc(=O)[nH]o1`, the “activation” value was -1.47%.

On to `c1ccc2sc(C3(N4CCCCC4)CCCCC3)cc2c1`, for which the “activation” value is -0.896%.

For the compound `NC(=NCCC[C@H](N)C(=O)O)N[N+](=O)[O-]`, the “activation” value is -0.783%.

For the compound `O=C(Cc1ccc(Cl)c(Cl)c1)N1CCCCC1CN1CCCC1` (stereo not given), the “activation” value was -1.49%.

For `C[C@@H]1O[C@H](C[N+](C)(C)C)C[C@H]1O`, the “activation” value was 10.2%.

With `NCCc1c[nH]c2ccc(O)cc12`, the “activation” value was -1.73%.

For `Clc1cnc(Oc2ccc(Oc3ncc(Cl)cc3Cl)cc2)c(Cl)c1`, the “activation” value was 5.98%.

Turning to `CC(C)Oc1cccnc1N(C)C1CCN(Cc2ccccc2)CC1`, the “activation” value is 0.628%.

With `O=C(O)[C@@H]1CCN1`, the “activation” value was 0.464%.

For `CC1=NN=C(c2ccc(N)cc2)c2cc3c(cc2C1)OCO3`, the “activation” value is 18.3%.

As to `S=C(NC1CCCCC1)N1CCC(c2cnc[nH]2)CC1`, the “activation” value was -1.66%.

As for `C/C=C(/C)C(=O)O[C@H]1C(C)=C2[C@H]([C@@H]1OC(=O)CCCCCCC)[C@@](C)(OC(C)=O)C[C@H](OC(=O)CCC)[C@@]1(O)[C@H]2OC(=O)[C@@]1(C)O`, the “activation” value is -0.209%.

On to `C[N+]1(C)C2CCC1CC(OC(=O)C(CO)c1ccccc1)C2` (stereo not given), for which the outcome was inactive.

Turning to `NC1CCc2cc(O)c(O)cc2C1` (stereo not given), the “activation” value is 15.1%.

As for `C[C@]12N[C@H](Cc3ccccc31)c1ccccc12`, the “activation” value is 4.41%.

On to `CNCCc1c[nH]c2ccc(O)cc12`, for which the “activation” value was 0.838%.

On to `Oc1ccc2c3c1O[C@H]1c4[nH]c5c(c4C[C@@]4(O)[C@@H](C2)N(CC2CC2)CC[C@]314)C[C@@]1(O)[C@H]2Cc3ccc(O)c4c3[C@@]1(CCN2CC1CC1)[C@H]5O4`, for which the “activation” value was -0.9%.

In the case of `O=C(O)CC[N+](=O)[O-]`, the “activation” value is 1.03%.

For the compound `CC(=O)NCCc1c[nH]c2ccccc12`, the “activation” value is 0.476%.

`O=C(N[C@H]1CN2CCC1CC2)c1ccc(Cl)cc1`: the “activation” value is 0.619%.

Consider `O=C1CCCN1CC#CCN1CCCC1`, for which the “activation” value is 5.99%.

For `CN[C@@H]1C[C@@H](c2ccc(Cl)c(Cl)c2)c2ccccc21`, the “activation” value is 4.75%.

Consider `COc1ccc2c(c[n+](C)c3c4cc5c(cc4ccc23)OCO5)c1OC`, for which the “activation” value was -1.2%.
